Measurements reported in the supplement of paper PMC7411640.
Where a name gives a salt, the structure may show the parent alone.

The molecules below were run on MDA-MB-468 (assay: phospho-S6 immunofluorescence (DAPI-normalised), per-plate z-score; higher = higher phospho-S6 signal (less pathway suppression)). Conditions: co-treatment: vehicle; 24 h.
Protocol: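 GPCR-targeted compound library (MedChemExpress HY-L006) tested on MDA-MB-468 PTEN-null TNBC cells in 384-well plates at 0.1, 1 or 10 uM, combined with vehicle, GDC0941 450 nM or lapatinib 1 uM, for 24 h. Phospho-S6 (S240/244) immunofluorescence normalised to DAPI and expressed as a per-plate z-score; values are the mean of biological triplicates.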

Row | SMILES | phospho-S6 immunofluorescence (z-score)
1 | COc1ccc(N2CCOCC2)c2sc(NC(=O)N3CCC(C)(O)CC3)nc12 [Tozadenant] (compound 10 µM) | 0.82
2 | CN1CCN(c2cc(-c3ccccc3)nc(N)n2)CC1 (compound 10 µM) | 1.14
3 | CN(C)CC[C@@H](c1ccc(Cl)cc1)c1ccccn1 [Dexchlorpheniramine (maleate)] (compound 10 µM) | -0.33
4 | COCCCN1CCC(NC(=O)c2cc(Cl)c(N)c3c2OCC3)CC1 [Prucalopride] (compound 10 µM) | 0.17
5 | CCCCC1=NC2(CCCC2)C(=O)N1Cc1ccc(-c2ccccc2-c2nnn[nH]2)cc1 [Irbesartan] (compound 10 µM) | 0.09
6 | CC1OC2(CS1)CN1CCC2CC1 (configuration not stated) [Cevimeline (hydrochloride hemihydrate)] (compound 10 µM) | 0.89
7 | COc1cc2nc(N(C)CCCNC(=O)C3CCCO3)nc(N)c2cc1OC (configuration not stated) [Alfuzosin] (compound 10 µM) | -0.19
8 | NC1=NCC2c3ccccc3Cc3ccccc3N12 (configuration not stated) [Epinastine] (compound 10 µM) | 0.35
9 | Clc1ccc2c(c1)CCc1cccnc1C2=C1CCNCC1 [Desloratadine] (compound 10 µM) | 0.51
10 | CCCCc1ccc(NS(=O)(=O)c2ccc(F)cc2)cc1 (compound 10 µM) | -10.2
11 | O=C(CCCN1CC=C(n2c(=O)[nH]c3ccccc32)CC1)c1ccc(F)cc1 [Droperidol] (compound 10 µM) | 0.18
12 | COc1ccc2cc(OCC3(C(=O)O)CN(C(=O)c4ccc(F)cc4)C3)ccc2c1 (compound 10 µM) | 0.47
13 | CCC1(c2c[nH]cn2)Cc2ccccc2C1 [Atipamezole (hydrochloride)] (compound 10 µM) | 1.24
14 | COc1cc2c(cc1OC)CN(C(=O)[C@@H](NCc1ccncc1)C(C)(C)C)CC2 (compound 10 µM) | -0.05
15 | COc1cc(/C=C/C(=O)O)ccc1O [Ferulic acid (sodium)] (compound 10 µM) | 0.33
16 | O=c1cc(C(Cl)(Cl)Cl)oc2ccc(Cl)cc12 (compound 10 µM) | 0.44
17 | CN(C)CCc1c[nH]c2ccc(CS(=O)(=O)N3CCCC3)cc12 [Almotriptan (malate)] (compound 10 µM) | 0.38
18 | C=C[C@@]1(C)CC(=O)[C@]2(O)[C@@]3(C)[C@@H](O)CCC(C)(C)[C@@H]3[C@H](O)[C@H](OC(C)=O)[C@@]2(C)O1 [Forskolin] (compound 10 µM) | 0.23
19 | Cc1ccc(/C(=C\CN2CCCC2)c2cccc(/C=C/C(=O)O)n2)cc1 [Acrivastine] (compound 10 µM) | 0.62
20 | CN1CCc2cc(Cl)c(O)cc2[C@@H](c2ccccc2)C1 (compound 10 µM) | 0.1
21 | O=C(COc1ccc(C(=O)c2ccccc2)cc1)NC1CCN(Cc2ccccc2)CC1 [AdipoRon] (compound 10 µM) | -1.92
22 | CC(C)[C@H](N=C(NS(=O)(=O)c1ccc(Cl)cc1)N1C[C@H](c2ccccc2)C(c2ccc(Cl)cc2)=N1)C(N)=O (compound 10 µM) | 0.1
23 | OC[C@H]1O[C@@H](n2cnc3c(N[C@H]4CCC[C@@H]4O)ncnc32)[C@H](O)[C@@H]1O (compound 10 µM) | 0.2
24 | Cc1c(C(=O)NN2CCCCC2)nn(-c2ccc(Cl)cc2Cl)c1-c1ccc(Cl)cc1 [Rimonabant (Hydrochloride)] (compound 10 µM) | -5.97
25 | CCOC(=O)N[C@@H]1CC[C@@H]2[C@@H](C1)C[C@H]1C(=O)O[C@H](C)[C@H]1[C@H]2/C=C/c1ccc(-c2cccc(F)c2)cn1 [Vorapaxar] (compound 10 µM) | -9.84
26 | CC(C)C(=O)OCC(=O)[C@@]12O[C@H](C3CCCCC3)O[C@@H]1C[C@H]1[C@@H]3CCC4=CC(=O)C=C[C@]4(C)[C@H]3[C@@H](O)C[C@@]12C [Ciclesonide] (compound 10 µM) | -1.25
27 | CC(C)Cc1ccc([C@@H](C)C(=O)NS(C)(=O)=O)cc1 [Reparixin (L-lysine salt)] (compound 10 µM) | -0.67
